This note sets out measurements from PubChem BioAssay (Tox21).

“And” between values parts separate entries of the source, which are not always exact repeats. Equal values may be shown once. Records with an inconclusive call do not appear. Some compounds were tested as several samples or in several runs, with calls that do not always agree. The source made the active and inactive calls. Unless noted, the call rests on the fitted dose curve.

Assay [1] is described as follows: Nuclear factor erythroid 2-related factor 2/antioxidant responsive element (Nrf2/ARE) small molecule agonists: qHTS cell viability counter screen in human keratinocytes (AID 1919968; active means well fitted curve in the direction sought with a large enough effect in the repeat runs; an effect the other way counts as inactive or inconclusive; further: nearly all actives have a fitted effect of over 55% in size; further: potency means the concentration at half of the fitted maximal effect). Put shortly:
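HaCaT ARE reporter line, 1,500 cells/well; 5 h settle, 37 C/5% CO2; cpd in DMSO pinned; 23 h exposure; CellTiter-Fluor, 1 h; fluorescence.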

For assay [2], the target named is KiSS-1 receptor (Homo sapiens) (UniProt Q969F8). Nature of the assay: Human kisspeptin (KISS1R) small molecule agonists, calcium flux assay in KISS1R-HEK293 cells (AID 1920064; active means well fitted curve in the direction sought with a large enough effect in the repeat runs; an effect the other way counts as inactive or inconclusive). Put shortly:
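Stable human KISS1R HEK293 line; 18 h plating, 37 C/5% CO2; calcium dye 1 h 37 C; compound pin transfer; kinetic fluorescence Ex/Em 480/540, 3 min.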
A general note: Calcium flux is commonly read through the fluorescence of an indicator in the cells.

Assay [3] is described as follows: G protein-coupled receptor (GPCR) small molecule agonists, calcium flux assay: HEK293 wild type cell line counter screen (AID 1920065). The gist of the method:
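Kinetic fluorescence at Ex/Em 480/540, recorded every second over 3 min, served as the read-out after compound addition. Each compound was tested at 15 concentrations in triplicate on cells pre-loaded with calcium dye for 1 h.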

Assay [4] is described as follows: p53 small molecule agonists, cell-based qHTS assay with human liver microsomes: qHTS cell viability counter screen (AID 1963579). Further: nearly all actives have a fitted effect of over 45% in size. Further: potency means the concentration at half of the fitted maximal effect. The gist of the method: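 Cells carrying the p53 response-element beta-lactamase reporter are treated for 16 h at 37 C with test compounds in the presence of human liver microsomes and NADPH (both 0.5 mg/mL final); ATP-based CellTiter-Glo luminescence then reports viability.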
On the technique in general: qHTS replaces the single test concentration by a dilution series.

Assay [5] in a line: p53 small molecule agonists, cell-based qHTS assay with rat liver microsomes: qHTS cell viability counter screen (AID 1963580). Further: nearly all actives have a fitted effect of over 45% in size. The gist of the method: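 Viability is assessed in parallel with the p53 reporter read: HCT-116 p53RE-bla cells receive compounds plus rat microsomes and NADPH (0.5 mg/mL final apiece), incubate 16 h at 37 C, and then CellTiter-Glo luminescence is recorded.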

A short description of assay [6]: p53 small molecule agonists, cell-based qHTS assay: qHTS cell viability counter screen (AID 1963581). Further: nearly all actives have a fitted effect of over 45% in size. Put shortly: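 HCT-116 p53RE-bla cells, 4,000/well, plated 5 h before compound pin transfer; 16 h at 37 C; bla substrate 2 h RT; then CellTiter-Glo, 30 min RT, luminescence.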
Assay [7] concerns the target 5-hydroxytryptamine receptor 2A (Homo sapiens) (UniProt P28223). Nature of the assay: 5-hydroxytryptamine receptor 2A (HTR2A) small molecule antagonists, cell-based qHTS assay (AID 1963586). Further: nearly all actives have a fitted effect of over 45% in size. Put shortly: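 Antagonist-mode intracellular calcium assay: DOI (4 nM) added after 5 min compound pre-incubation at room temperature to dye-loaded HTR2A-CHO cells. Fluorescence followed for 3 min, sampled every second.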

Assay [8] shares this target. Nature of the assay: 5-hydroxytryptamine receptor 2A (HTR2A) small molecule agonists, cell-based qHTS assay (AID 1963587). Further: nearly all actives have a fitted effect of over 30% in size. Further: potency means the concentration at half of the fitted maximal effect. Put shortly: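 CHO cells stably expressing human HTR2A, plated 18 h, loaded with calcium dye 1 h at 37 C. Agonist mode: compounds added and intracellular calcium fluorescence recorded kinetically for 2 min at 1 sec intervals.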
Assay [9] deals with Muscarinic acetylcholine receptor M1 (Homo sapiens) (UniProt P11229). Nature of the assay: Cholinergic receptor muscarinic 1 (CHRM1) small molecule antagonists, cell-based qHTS assay (AID 1963588). Further: nearly all actives have a fitted effect of over 40% in size. Put shortly: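 CHRM1-CHO calcium-flux assay, antagonist mode. Cells were seeded 18 h, dye-loaded 1 h at 37 C and given compound for 5 min at RT, then acetylcholine was added at 50nM. FDSS fluorescence was read 3 min; 15 concentrations, three runs.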

Assay [10] can be described thus: cAMP Responsive Elements (CRE) small molecule agonists, cell-based qHTS assay (AID 1963590). Put shortly:
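HEK 293T CRE-bla, 2,000 cells/well, 18 h preincubation 37 C/5% CO2; cpds (DMSO) pinned, 3 h; LiveBLAzer B/G FRET substrate, 2 h RT.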

The nature of assay [11]: cAMP Responsive Elements (CRE) small molecule antagonists, cell-based qHTS assay (AID 1963591; active means well fitted inhibition curve with a large enough effect in the signal ratio in the repeat runs, not every such curve was filed as active; the % refers to the signal ratio). The gist of the method:
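Beta-lactamase reporter read by FRET substrate (LiveBLAzer B/G) after 2 h at room temperature. CRE-bla HEK293T cells had received compound plus 0.25 uM (final) NKH477 for 3 h at 37 °C.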

For assay [12], the target named is Beta-2 adrenergic receptor (Homo sapiens) (UniProt P07550). Nature of the assay: Adrenergic beta2 receptor (ADRB2) small molecule antagonists, cell-based qHTS assay (AID 1963592). Further: series mostly up to about 92 µM; nearly all actives have a fitted effect of over 50% in size. Put shortly:
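Cells (CHO, stable ADRB2 overexpression) incubated 18-20hr at 37C; compounds added from DMSO; agonist mix (1nM isoproterenol, 100uM IBMX, 25uM Ro-20-1724) added; 0.5hr RT; d2-cAMP and anti-cAMP-cryptate added; 1hr RT; 665/615 nm read.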

For assay [13] the target is unchanged. Nature of the assay: Adrenergic beta2 receptor (ADRB2) small molecule agonists, cell-based qHTS assay (AID 1963593).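 Further: CHO cells stably overexpressing human ADRB2.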 Put shortly:
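CHO cells stably over-expressing ADRB2 were plated overnight at 37C, then dosed with compounds plus a stimulation mix containing 100uM IBMX and 25uM Ro-20-1724 for 0.5hr at room temperature. cAMP was measured by HTRF competition, 1hr.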

Assay [14] has as its target D(2) dopamine receptor (Homo sapiens) (UniProt P14416). Nature of the assay: Dopamine D2 receptor (DRD2) small molecule agonists, cell-based qHTS assay (AID 1963594). Further: nearly all actives have a fitted effect of over 35% in size. The gist of the method:
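HEK293 cells stably expressing human DRD2, pre-treated with PDE inhibitor Ro20-1724 (0.1 mM final) and compound 10 min at room temperature, then stimulated with NKH477 (200nM […]) for 30 min. cAMP read by HTRF (665/620 nm).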

Assay [15] shares this target. Nature of the assay: Dopamine D2 receptor (DRD2) small molecule antagonists, cell-based qHTS assay (AID 1963595; active means well fitted inhibition curve with a large enough effect in the signal ratio in the repeat runs, with a control signal flat; the % refers to the signal ratio; further: potency means the concentration at half of the fitted maximal effect). Put shortly: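 Antagonism was scored as restored cAMP in HEK293-DRD2 cells. These cells were stimulated with 200 nM NKH477 and 12 nM quinpirole for 30 min at room temperature, in the presence of 0.1 mM Ro20-1724.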
Assay [16] can be described thus: p53 small molecule agonists, cell-based qHTS assay with human liver microsomes (AID 1963577). The gist of the method: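 Compounds act here after metabolic activation: human liver microsomes and NADPH, both at 0.5 mg/mL final, were co-added to p53RE-bla cells. Incubation ran 16 h at 37 C, followed by LiveBLAzer detection.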
Assay [17] is described as follows: p53 small molecule agonists, cell-based qHTS assay with rat liver microsomes (AID 1963578). The gist of the method: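 Read-out is beta-lactamase reporter fluorescence (LiveBLAzer, 2 h, room temperature, dark) in p53RE-bla cells treated 16 h at 37 C with compound, rat liver microsomes and NADPH, both 0.5 mg/mL final.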
Assay [18] is described as follows: p53 small molecule agonists, cell-based qHTS assay (AID 1963582; active means well fitted activation curve with a large enough effect in the signal ratio in the repeat runs, not every such curve was filed as active; the % refers to the signal ratio). The gist of the method:
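Reporter line: p53RE-bla. Pre-incubation 5 h, 37 C, 5% CO2; compound (DMSO, pin tool) 16 h, 37 C; B/G FRET substrate 2 h RT; fluorescence intensity read.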

Assay [19] addresses Muscarinic acetylcholine receptor M1 (Homo sapiens) (UniProt P11229). Nature of the assay: Cholinergic receptor muscarinic 1 (CHRM1) small molecule agonists, cell-based qHTS assay (AID 1963589). Further: nearly all actives have a fitted effect of over 35% in size. Further: potency means the concentration at half of the fitted maximal effect. Put shortly:
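Human M1 in stable CHO line; 18 h plating, 1 h dye load 37 C; cpd added (agonist mode); Ca2+ fluorescence kinetic read, 1 s intervals; 15 conc, 3 runs.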

Assay [20] deals with Gonadotropin-releasing hormone receptor (Homo sapiens) (UniProt P30968). Nature of the assay: Human gonadotropin-releasing hormone receptor (GnRHR) small molecule agonists, calcium flux assay in GnRHR-HEK293 cells (AID 1920063). Further: nearly all actives have a fitted effect of over 35% in size. Put shortly:
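GnRHR-HEK293, 1500 cells/well, 18 h 37 C/5% CO2; Ca dye 1 h 37 C; cpd pinned (DMSO), agonist mode; kinetic FL 480/540, 3 min, 1 s reads; 15 conc, n=3.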

Chain of Muscarinic acetylcholine receptor M1 (Homo sapiens) (P11229 whole entry, looked up): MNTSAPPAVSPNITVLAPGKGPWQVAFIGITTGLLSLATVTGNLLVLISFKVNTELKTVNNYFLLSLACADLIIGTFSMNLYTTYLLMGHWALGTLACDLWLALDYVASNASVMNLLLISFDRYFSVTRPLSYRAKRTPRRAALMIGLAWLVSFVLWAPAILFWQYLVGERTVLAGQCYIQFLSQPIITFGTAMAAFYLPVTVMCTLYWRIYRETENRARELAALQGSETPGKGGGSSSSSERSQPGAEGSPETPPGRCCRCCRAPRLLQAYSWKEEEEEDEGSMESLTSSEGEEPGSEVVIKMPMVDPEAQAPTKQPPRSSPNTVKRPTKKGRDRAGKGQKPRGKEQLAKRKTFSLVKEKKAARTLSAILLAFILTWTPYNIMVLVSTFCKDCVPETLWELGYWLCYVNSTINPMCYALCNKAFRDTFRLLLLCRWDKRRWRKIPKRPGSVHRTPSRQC
Chain of D(2) dopamine receptor (Homo sapiens) (P14416 whole entry, looked up): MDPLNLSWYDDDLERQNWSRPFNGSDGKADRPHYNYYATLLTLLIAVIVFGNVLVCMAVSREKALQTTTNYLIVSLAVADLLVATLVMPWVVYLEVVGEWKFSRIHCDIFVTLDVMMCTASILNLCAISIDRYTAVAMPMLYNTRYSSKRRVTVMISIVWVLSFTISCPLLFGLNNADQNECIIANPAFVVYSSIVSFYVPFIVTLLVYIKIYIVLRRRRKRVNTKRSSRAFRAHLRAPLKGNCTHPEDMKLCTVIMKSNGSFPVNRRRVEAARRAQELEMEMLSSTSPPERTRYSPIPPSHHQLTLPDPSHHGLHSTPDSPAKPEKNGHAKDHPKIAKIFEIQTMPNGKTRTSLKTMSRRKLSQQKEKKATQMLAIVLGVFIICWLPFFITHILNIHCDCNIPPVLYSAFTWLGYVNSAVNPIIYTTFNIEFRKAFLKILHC
Chain of Gonadotropin-releasing hormone receptor (Homo sapiens) (P30968 whole entry, looked up): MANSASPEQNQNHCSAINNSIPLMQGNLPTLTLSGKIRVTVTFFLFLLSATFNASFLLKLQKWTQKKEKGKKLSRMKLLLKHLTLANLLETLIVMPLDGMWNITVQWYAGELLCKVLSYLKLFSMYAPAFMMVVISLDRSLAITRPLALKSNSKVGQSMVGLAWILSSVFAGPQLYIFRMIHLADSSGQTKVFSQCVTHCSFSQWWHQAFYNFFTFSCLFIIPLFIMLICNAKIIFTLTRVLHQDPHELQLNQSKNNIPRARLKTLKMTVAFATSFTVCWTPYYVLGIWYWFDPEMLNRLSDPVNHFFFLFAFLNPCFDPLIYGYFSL
Chain of 5-hydroxytryptamine receptor 2A (Homo sapiens) (P28223 whole entry, looked up): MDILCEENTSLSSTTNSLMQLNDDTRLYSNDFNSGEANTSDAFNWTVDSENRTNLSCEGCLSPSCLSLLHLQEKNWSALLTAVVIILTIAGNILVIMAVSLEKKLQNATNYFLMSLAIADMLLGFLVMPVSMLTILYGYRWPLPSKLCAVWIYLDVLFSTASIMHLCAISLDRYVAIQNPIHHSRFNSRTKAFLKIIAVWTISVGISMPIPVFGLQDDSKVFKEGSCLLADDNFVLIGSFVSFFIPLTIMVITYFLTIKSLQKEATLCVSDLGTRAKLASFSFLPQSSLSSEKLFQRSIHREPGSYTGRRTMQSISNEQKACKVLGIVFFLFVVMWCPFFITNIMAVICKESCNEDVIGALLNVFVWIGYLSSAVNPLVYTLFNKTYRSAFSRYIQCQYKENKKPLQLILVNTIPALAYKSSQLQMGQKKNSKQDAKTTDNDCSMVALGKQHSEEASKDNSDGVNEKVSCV
Chain of KiSS-1 receptor (Homo sapiens) (Q969F8 whole entry, looked up): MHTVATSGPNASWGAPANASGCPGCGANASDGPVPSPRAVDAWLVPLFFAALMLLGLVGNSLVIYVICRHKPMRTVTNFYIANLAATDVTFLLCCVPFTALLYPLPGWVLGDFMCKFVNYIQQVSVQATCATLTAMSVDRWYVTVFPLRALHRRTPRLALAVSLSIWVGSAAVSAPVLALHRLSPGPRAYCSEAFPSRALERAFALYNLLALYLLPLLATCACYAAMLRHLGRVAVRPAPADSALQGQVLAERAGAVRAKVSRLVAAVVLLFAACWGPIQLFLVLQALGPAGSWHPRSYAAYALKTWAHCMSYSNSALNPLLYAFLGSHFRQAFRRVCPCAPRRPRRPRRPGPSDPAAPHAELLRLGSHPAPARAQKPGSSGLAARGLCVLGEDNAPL
Chain of Beta-2 adrenergic receptor (Homo sapiens) (P07550 whole entry, looked up): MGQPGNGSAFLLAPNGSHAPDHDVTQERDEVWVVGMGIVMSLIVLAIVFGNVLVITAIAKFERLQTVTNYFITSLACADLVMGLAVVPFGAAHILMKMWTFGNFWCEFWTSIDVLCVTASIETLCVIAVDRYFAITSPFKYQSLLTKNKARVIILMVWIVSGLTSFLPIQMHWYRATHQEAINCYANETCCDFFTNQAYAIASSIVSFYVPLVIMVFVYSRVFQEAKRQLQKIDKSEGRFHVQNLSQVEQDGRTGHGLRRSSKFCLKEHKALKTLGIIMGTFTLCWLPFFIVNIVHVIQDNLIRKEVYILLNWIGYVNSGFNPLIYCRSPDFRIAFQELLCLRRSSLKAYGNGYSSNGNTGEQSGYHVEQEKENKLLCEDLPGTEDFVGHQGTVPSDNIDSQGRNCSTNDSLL

Take `C1CN2CCN1CC2`: the Potency entry in assay [1], in assay [2], in assay [3], in assay [4], in [5] and in [6] was “inactive” each time. For the same compound, the Potency result in [7], in assay [9], in assay [10], in assay [11], in [12] and in assay [13] was “inactive” throughout. Also, the Potency result in assay [14] and in assay [15] was “inactive” each time. Further, the Potency entry in assay [8] was “inactive and 54.9 µM (active)”.
`O=C1C2CC=CCC2C(=O)N1SC(Cl)(Cl)Cl` (configuration not stated): the Potency entry in assay [1] is “inactive and 26.9 µM (active)”; in assay [8] it was 24.1 µM (active); in [19], “inactive and 38.3 µM (active)”; in assay [15], “inactive and 23.9 µM (active)”. Further, the Potency entry in assay [3], in assay [16], in [17], in assay [4], in [5] and in assay [6] was “inactive” in each case. The Potency result in [18], in [7], in assay [9], in [11], in assay [12] and in [13] was “inactive” each time. Also, the Potency entry in assay [14] is “inactive”.
With `O=C1CCCN1`, the Potency result in [1], in assay [2], in assay [3], in assay [4], in [5] and in assay [6] was “inactive” throughout. The Potency entry in assay [7], in assay [8], in assay [9], in assay [10], in assay [11] and in [12] was “inactive” each time. For the same compound, the Potency result in assay [13], in assay [14] and in [15] was “inactive” throughout. The Potency in [19] is 49.5 µM (active) and inactive.
Turning to `CC(O)CN1CCN(CC(=O)[O-])CCN(CC(=O)[O-])CCN(CC(=O)[O-])CC1.[Gd+3]` (configuration not stated), the Potency entry in assay [1], in assay [2], in [3], in assay [16], in [17] and in assay [5] was “inactive” in each case. Also, the Potency result in [6], in assay [18], in [7], in assay [8], in assay [9] and in [19] was “inactive” each time. The Potency result in [10], in [11], in assay [12], in assay [13], in assay [14] and in assay [15] was “inactive” each time.
Consider `COP(=O)(CCC(=O)NCO)OC`, for which the Potency result in [1], in assay [20], in assay [2], in [3], in assay [16] and in assay [17] was “inactive” in each case. Also, the Potency entry in assay [4], in assay [5], in assay [6], in assay [18], in assay [7] and in assay [8] was “inactive” each time. Besides, the Potency entry in [9], in assay [19], in assay [10], in [11], in assay [12] and in assay [14] was “inactive” throughout. The Potency result in [15] was “inactive”.
Consider `OCC(O)CO`, for which the Potency result in assay [1], in [16], in assay [17], in assay [4], in assay [5] and in [6] was “inactive” in each case. Besides, the Potency entry in assay [18] was “inactive”.
Consider `Oc1ccc(Cl)cc1`, for which the Potency result in assay [1], in [20], in assay [2], in assay [3], in assay [16] and in [17] was “inactive” in each case. Moreover, the Potency entry in [4], in assay [5], in [6], in assay [18], in [7] and in assay [8] was “inactive” each time. Moreover, the Potency entry in assay [19], in assay [10], in assay [11], in [12], in assay [13] and in assay [14] was “inactive” in each case. Moreover, in assay [15], the Potency entry is “inactive”.
Regarding `O=C(O)CCCOc1ccc(Cl)cc1Cl`, the Potency result in assay [1], in [20], in assay [2], in assay [3], in assay [16] and in assay [17] was “inactive” each time. The Potency entry in assay [5], in assay [6], in [8], in assay [9], in [19] and in assay [12] was “inactive” in each case. Besides, the Potency result in assay [13], in assay [14] and in assay [15] was “inactive” in each case. Moreover, in assay [4], the Potency result is “inactive and 29.4 µM (active)”.
